Values joined by “and” are separate entries in the source; they are usually repeats but may differ in a detail not shown here. Equal entries are not always repeated. The panel holds about 83,000 compounds, 20% with a hit somewhere; the sample as a whole holds those more often.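 Single-concentration screen, 48 h exposure, 96-well plates. Endpoint: percent growth. Below 10 = active.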 Active and inactive are the calls of the source.
Tests used:
Assay in all cases: NCI-60 one-dose screen, 48 h (100 = growth as untreated, 0 = no growth, -100 = all killed)
Details in all cases: 10 µM unless noted
SK-MEL-2 melanoma = test system: SK-MEL-2 melanoma
SN12C renal = test system: SN12C renal
UO-31 renal = test system: UO-31 renal
TK-10 renal = test system: TK-10 renal
ACHN renal = test system: ACHN renal
CAKI-1 renal = test system: CAKI-1 renal
A498 renal = test system: A498 renal
CCRF-CEM leukemia = test system: CCRF-CEM leukemia
MOLT-4 leukemia = test system: MOLT-4 leukemia
EKVX NSCLC = test system: EKVX NSCLC

Measured: growth

Cc1cc(Cl)ccc1NC(=O)Nc1ccc(-c2ccc3c(c2)NC(=O)/C3=C\c2ccc[nH]2)cc1
inactive: SK-MEL-2 melanoma 121% | SN12C renal 97.6% | UO-31 renal 78.3% | TK-10 renal 115% | ACHN renal 98.8% | CAKI-1 renal 99% | A498 renal 119% | CCRF-CEM leukemia 97.8% | MOLT-4 leukemia 86.2%

O=C(Nc1ccc(Cl)c(C(F)(F)F)c1)N1CCN(c2cc(-c3cn(-c4ccccc4)nc3-c3cccc(O)c3)ccn2)CC1
active: EKVX NSCLC -0.99% | SN12C renal 4.12% | UO-31 renal 5.37% | TK-10 renal 8.9% | ACHN renal 3.14% | CAKI-1 renal 9.06% | CCRF-CEM leukemia 0.607% | MOLT-4 leukemia 1.52%
inactive: A498 renal 38.9%

COc1ccc2c(c1)C(Sc1ccc(F)cc1)c1c(nc(N)c(C#N)c1N)O2 (stereo not given)
inactive: EKVX NSCLC 87.1% | SN12C renal 78.5% | UO-31 renal 39.8% | ACHN renal 86.6% | CAKI-1 renal 84.9% | A498 renal 101% | MOLT-4 leukemia 53.9%
active: CCRF-CEM leukemia 1.67%

O=C1NC(=S)/C(=C/c2cn(-c3ccccc3)nc2-c2ccccc2)S1
inactive: SN12C renal 16% | UO-31 renal 16.7% | TK-10 renal 34.3% | ACHN renal 20.1% | CAKI-1 renal 28.3% | CCRF-CEM leukemia 30.9% | MOLT-4 leukemia 33.5%
active: EKVX NSCLC 2.24% | A498 renal -4.62%

Cc1cccc(-c2ccccc2Oc2ccc3nnc(Cl)n3n2)c1
inactive: EKVX NSCLC 98.2% | SN12C renal 101% | UO-31 renal 90.6% | TK-10 renal 103% | ACHN renal 105% | CAKI-1 renal 92.2% | A498 renal 117% | CCRF-CEM leukemia 103% | MOLT-4 leukemia 103%

O=C1/C(=C/C=C/c2ccco2)SC(=S)N1CC(=S)C1C=CS(=O)(=O)C1 (stereo not given)
inactive: EKVX NSCLC 94% | SN12C renal 81.2% | UO-31 renal 84.1% | TK-10 renal 126% | ACHN renal 100% | CAKI-1 renal 107% | A498 renal 141% | CCRF-CEM leukemia 45.9% | MOLT-4 leukemia 68.8%

CC1=C(C)C(=O)C(NCCN2CCOCC2)=C(Br)C1=O
active: CCRF-CEM leukemia -21% | MOLT-4 leukemia 0.284%
inactive: EKVX NSCLC 46.4% | SN12C renal 52% | UO-31 renal 44.7% | ACHN renal 62.3% | CAKI-1 renal 45.3% | A498 renal 124%

CS(=O)(=O)Nc1cccc(-n2c(COc3ccc(OC(F)(F)F)cc3)nc3ccccc32)c1
inactive: EKVX NSCLC 86.4% and 98% | SN12C renal 113% and 115% | UO-31 renal 51.1% and 87.7% | TK-10 renal 105% and 111% | ACHN renal 81% and 109% | CAKI-1 renal 61.4% and 99.4% | A498 renal 98.2% and 127% | CCRF-CEM leukemia 93.3% and 99.8% | MOLT-4 leukemia 80.3% and 97%

CC1=C(C(=O)Nc2ccccc2)C(c2cccc3ccccc23)n2c(nc3ccccc32)N1 (stereo not given)
inactive: EKVX NSCLC 67.4% | SN12C renal 18.5% | UO-31 renal 59% | TK-10 renal 81% | ACHN renal 27.6% | A498 renal 102% | CCRF-CEM leukemia 65.4% | MOLT-4 leukemia 67.5%
active: CAKI-1 renal 5.8%

NC(=O)c1ccc(-c2ccc3ncnc(N4CCc5cc(F)c(Cl)cc54)c3c2)cn1
inactive: EKVX NSCLC 19.5% | SN12C renal 61.9% | UO-31 renal 33.1% | TK-10 renal 28.2% | ACHN renal 30.3% | CAKI-1 renal 31.1% | A498 renal 74.7% | CCRF-CEM leukemia 44.2% | MOLT-4 leukemia 18.4%

COc1nc(N)ncc1-c1ccc2ncnc(N3CCc4cc(F)c(Cl)cc43)c2c1
inactive: EKVX NSCLC 24.2% | CCRF-CEM leukemia 61.6% | MOLT-4 leukemia 62.9%
active: SN12C renal -40.9% | UO-31 renal -32.4% | TK-10 renal -50% | ACHN renal -84.7% | CAKI-1 renal 4.22% | A498 renal -15.6%

COc1cc(C2CC(c3ccc(Cl)cc3)=Nc3c(N)nc(N)nc3N2)ccc1Oc1nc(Nc2ccc(F)cc2)nc(N(C)C)n1 (stereo not given)
inactive: EKVX NSCLC 49.6% | SN12C renal 55.6% | UO-31 renal 34.6% | TK-10 renal 72.1% | ACHN renal 62.3% | CAKI-1 renal 35.3% | A498 renal 59.5% | CCRF-CEM leukemia 47%
active: MOLT-4 leukemia -8.16%

O=C(NN1C(=O)/C(=C/C=C/c2ccc([N+](=O)[O-])o2)SC1=S)c1ccc([N+](=O)[O-])cc1
active: EKVX NSCLC -97.8% | SN12C renal -99.9% | UO-31 renal -100% | TK-10 renal -98% | ACHN renal -100% | CAKI-1 renal -100% | A498 renal -95.8% | CCRF-CEM leukemia -37.2% | MOLT-4 leukemia -3.98%

From PubChem BioAssay (NCI)
